Results filed as inconclusive are left out. Entries that show only a call come without a potency. Activity calls are given as the source filed them. The call rests on the fitted dose curve; in most records, active means well fitted inhibition curve with a large enough effect; inconclusive means small, poorly fitted or top-dose-only effect; inactive means flat fitted curve, though single readings scatter. Bridge positions count the residues as written; N and C are the ends. Square brackets hold non-standard residues; d marks the D form. Peptide text beside a SMILES is read from it. * marks the point of attachment. Ileψ(thiazoline)Cys = CC[C@H](C)[C@H](N)C1=N[C@H](C(=O)*)CS1; d(aIle) = CC[C@H](C)[C@@H](N)C(=O)O; dOrn = NCCC[C@@H](N)C(=O)O
Potency means the concentration at half of the fitted maximal effect.

The experiment deals with HB3. The experiment is described as follows: qHTS profiling for inhibitors of Plasmodium falciparum proliferation (AID 504749). Further: nearly all actives have a fitted effect of over 60% in size. The conditions noted are these: P. falciparum in erythrocytes, SYBR Green DNA, 72 h; series mostly up to 12.8 µM. Summed up:
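Each compound contacts P. falciparum-infected red blood cells for 72 h at 37 C; lysis buffer (Tris, EDTA, saponin, Triton X, SYBR Green I) is added and fluorescence measured next morning; values normalized to controls.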
A general note: qHTS replaces the single test concentration by a dilution series.
As for `CN1CCO[C@H](c2ccccc2)c2ccccc2C1`, the Potency entry was “inactive”.

As to `C[C@H](CCC(=O)O)[C@H]1CC[C@@H]2[C@@H]3[C@@H](O)C[C@H]4C[C@@H](O)CC[C@@]4(C)[C@H]3CC[C@@]21C`, the Potency entry is “inactive”.

In the case of `CN(C/C=C\c1ccccc1)Cc1cccc2ccccc12`, the Potency entry was “inactive”.

As for `CCN(CCCCOC(=O)c1ccc(OC)c(OC)c1)[C@@H](C)Cc1ccc(OC)cc1`, the Potency entry is “inactive”.

Take `CCC(=O)OCC(=O)[C@@]1(OC(=O)CC)[C@H](C)C[C@@H]2[C@@H]3[C@H]([C@@H](O)C[C@@]21C)[C@]1(C)C=CC(=O)C=C1C[C@@H]3Cl`: the Potency is 3.55 µM (active).

Take `C[C@H](C(=O)O)c1cccc(Oc2ccccc2)c1`: the Potency result was “inactive”.

Regarding `CC1(C)[C@@H](OC(=O)CCC(=O)O)CC[C@@]2(C)[C@H]1CC[C@@]1(C)[C@H]2C(=O)C=C2[C@H]3C[C@](C)(C(=O)O)CC[C@]3(C)CC[C@@]21C`, the Potency entry is “inactive”.

Regarding `CCOC(=O)O[C@@H](C)OC(=O)[C@@H]1N2C(=O)[C@@H](NC(=O)[C@@H](N)c3ccccc3)[C@H]2SC1(C)C`, the Potency result was “inactive”.

For the compound `Cc1ccsc1/C=C\C1=NCCCN1C`, the Potency result was “inactive”.

`C#C[C@]1(O)CC[C@@H]2[C@H]3CCC4=CCCC[C@@H]4[C@@H]3CC[C@@]21C`: the Potency result is “inactive”.

Regarding `CC[C@H](C)[C@H](N)C1=N[C@H](C(=O)N[C@@H](CC(C)C)C(=O)N[C@@H](CCC(=O)O)C(=O)N[C@@H](C(=O)N[C@H]2CCCCNC(=O)[C@@H](CC(N)=O)NC(=O)[C@@H](CC(=O)O)NC(=O)[C@@H](Cc3cnc[nH]3)NC(=O)[C@@H](Cc3ccccc3)NC(=O)[C@@H]([C@@H](C)CC)NC(=O)[C@@H](CCCN)NC2=O)[C@@H](C)CC)CS1` ({Ileψ(thiazoline)Cys}-LE[d(aIle)]K[dOrn][d(aIle)][dF][dH][dD][dN]; lactam 4-C), the Potency result was “inactive”.

Values taken from PubChem BioAssay (NCATS).
